Screening results (PubChem BioAssay)
TDP1 cell CPT: DT40-hTDP1 cell growth loss with CPT; AID 686979; 420,000 tested, 12% active; Potency, µM (series often up to 46.2 µM), inactives show at the top dose activity change, negative = growth inhibition, most hits filed as inhibitors; chicken DT40 Tdp1-/-;hTDP1 cells + 20 nM CPT, ATP luminescence, 48 h; further: potency means the concentration at half of the fitted maximal effect; on the % scale 0 is the no-effect control and ±100 the full control effect; nearly all actives have a fitted effect of over 55% in size
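Chicken DT40 Tdp1-/- cells stably complemented with human TDP1 were seeded at 400 cells/well in medium containing 20 nM camptothecin, exposed to pin-transferred compounds, and grown at 37 °C for at least 48 hr. Viability was read as ATP luminescence.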
TDP1 block: blocks human tyrosyl-DNA phosphodiesterase 1 | Potency, µM (highest dose often 130 µM), for inactives: at the highest dose activity change, negative = inhibition, actives largely listed as inhibitors | recombinant TDP1, AlphaScreen DNA substrate cleavage | AID 485290 | Q9NUW8 | 350,000 tested, 0.28% active; further: potency means the concentration at half of the fitted maximal effect; on the % scale 0 is the no-effect control and ±100 the full control effect; nearly all actives have a fitted effect of over 40% in size
Target sequence (Q9NUW8 whole entry, looked up): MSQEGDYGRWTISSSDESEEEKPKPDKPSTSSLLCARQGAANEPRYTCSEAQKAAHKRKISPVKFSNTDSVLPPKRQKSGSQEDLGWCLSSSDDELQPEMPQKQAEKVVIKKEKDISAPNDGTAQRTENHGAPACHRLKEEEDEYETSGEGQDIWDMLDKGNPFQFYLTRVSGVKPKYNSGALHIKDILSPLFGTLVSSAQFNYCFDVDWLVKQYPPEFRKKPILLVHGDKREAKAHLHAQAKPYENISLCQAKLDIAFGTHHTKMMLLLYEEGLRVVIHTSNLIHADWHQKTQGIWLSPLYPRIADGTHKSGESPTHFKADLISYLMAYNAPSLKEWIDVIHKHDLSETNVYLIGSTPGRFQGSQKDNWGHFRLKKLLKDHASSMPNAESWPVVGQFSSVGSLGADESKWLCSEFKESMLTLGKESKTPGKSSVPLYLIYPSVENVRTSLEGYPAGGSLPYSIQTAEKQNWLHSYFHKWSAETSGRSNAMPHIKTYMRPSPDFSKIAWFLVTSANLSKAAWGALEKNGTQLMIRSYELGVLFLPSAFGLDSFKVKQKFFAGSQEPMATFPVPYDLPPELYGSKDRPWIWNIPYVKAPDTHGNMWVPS
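Here, a 5' biotin and 3' phosphotyrosine-FITC DNA oligonucleotide reports Tdp1 activity: intact substrate bridges AlphaScreen beads, while cleavage leaves a 3' phosphate and drops signal. All incubations at room temperature.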
IL-1B inflam inh: blocks inflammasome-driven IL-1 beta release; activity change, % at 57.5 µM; 360,000 tested, 4.7% active; THP-1 LPS/ATP IL-1B secretion, AlphaLISA, 16 h; hits give low values; in the data active means activity change below about -50%; inconclusive means mostly about -30% to -49%; further: on the % scale 0 is the no-effect control and ±100 the full control effect
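Secreted IL-1B measured by AlphaLISA bead assay after 16 h compound exposure of THP-1 cells; compounds (final up to 57.5 uM) added 1 h before LPS (250 ng/mL) and ATP (1.25 mM) stimulation; lower signal means less secretion.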
HepG2 viability: counter-screen for TGF-b inhibitors: cytotoxicity in HepG2 cells | HepG2 CAGA-GFP viability, ATP luminescence, 18 h | Potency, µM (series often up to 46.1 µM), without a hit: top-dose activity change, negative = cytotoxicity, usual class: cytotoxic | 410,000 tested, 0.76% active; further: potency means the concentration at half of the fitted maximal effect
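CellTiter-Glo luminescence gave cytotoxicity after 18 hours at 37 degrees C. The cells were HepG2 CAGA-GFP in 1% FBS DMEM, stimulated with 500 pg/mL TGF-beta after compound addition. %Activity was normalised to no-cell wells (complete cell-killing) and DMSO (no toxicity), and curves were fitted and classified.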
TGFb SMAD3 inh: blocks TGF-b signaling; HepG2 CAGA-GFP TGF-b/SMAD3 reporter, GFP fluorescence, 18 h; TGF-beta stimulated, 500 pg/mL final; Potency, µM (doses to about 46.1 µM), for inactives: at the top dose activity, negative = inhibition, actives largely listed as inhibitors; 410,000 tested, 1.2% active; further: potency means the concentration at half of the fitted maximal effect; on the % scale 0 is the no-effect control and ±100 the full control effect; nearly all actives have a fitted effect of over 65% in size
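GFP signal (ex488/em500-530) from TGF-beta-stimulated HEPG2 CAGA-GFP cells, 500 pg/mL final, 18 h at 37 degrees C in DMEM plus 1% FBS, normalized to unstimulated and DMSO-stimulated controls.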
TDP1 cell noCPT: qHTS for Inhibitors of human tyrosyl-DNA phosphodiesterase 1 (TDP1): qHTS in cells in absence of CPT; DT40 Tdp1-/- hTDP1 cells, no CPT, ATP luminescence, 48 h; Potency, µM (highest dose often 46.2 µM), inactives show at the top dose activity change, negative = growth inhibition, actives largely listed as inhibitors; 420,000 tested, 15% active; further: potency means the concentration at half of the fitted maximal effect; on the % scale 0 is the no-effect control and ±100 the full control effect; nearly all actives have a fitted effect of over 55% in size
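Readout: luminescence from CellTiter-Glo after 30 min in the dark at RT. Cells: DT40 Tdp1-/- with stable hTDP1, 400/well. Exposure: compounds alone, ≥48 hr, 37 °C.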
* marks the source's active call; other numbers are inactive results; ? = inconclusive; / = not tested or not shown; ! = a repeat was not active; [ ] = another dose, or the depositor's remark. Most compounds without a hit are left out; they make up all but 19% or so of the library. Unless noted, the call rests on the fitted dose curve; in most records, active means well fitted curve in the direction sought with a large enough effect; inconclusive means small, poorly fitted or top-dose-only effect, or another doubt; inactive means no such curve, though single readings can be large; an effect the other way counts as inactive or inconclusive.

SMILES	TDP1 cell CPT	TDP1 block	IL-1B inflam inh	HepG2 viability	TGFb SMAD3 inh	TDP1 cell noCPT
CC(=O)c1ccccc1NC(=O)COC(=O)/C=C/c1ccc(OC(F)F)cc1	-4%	2%	13	-79%	4%	-11%
Cc1ccc(SCc2nnc(NC(=O)c3ccccc3)s2)cc1	-14%	-1%	-2	-14%	2%	-1%
CCCCN(C(=O)c1ccc(-c2ccc([N+](=O)[O-])cc2)o1)c1c(N)n(CCCC)c(=O)[nH]c1=O	?	-7%	12	-65%	?	16µM*
O=P(C1=C(N2CCOCC2)/C(=C\c2ccccc2)CC1)(N1CCOCC1)N1CCOCC1	1%	6%	-19	15%	7%	-15%
Cc1cc(OCCCn2ccnc2)ccc1[N+](=O)[O-]	-29%	7%	-79*	9%	31%	?
O=C(CSc1nc(C2CC2)nc2ccccc12)N1CCCCC1	?	3%	-95*	-14%	3%	?
CCOc1ccc2nc(NS(=O)(=O)Cc3ccccc3)sc2c1	3.3µM*	2%	36	-12%	-19%	4.6µM*
COc1cc(/C=N/NC(=O)COc2c(C)cc([N+](=O)[O-])cc2C)ccc1OC(=O)c1ccccc1	13µM*	3%	62	-16%	-3%	21µM*
Cc1[nH]c2ccc(-c3nnc(SCC(=O)NCc4ccco4)n3Cc3ccccc3)cc2c1C	?	11%	0	-5%	?	23µM*
Cn1nnnc1SCC(=O)N1c2ccccc2Sc2ccc(Cl)cc21	?	6%	-8	5%	8%	21µM*
CCCCNC(=O)c1cccc(-n2c(C)nc3cccnc32)c1	-4%	6%	/	25%	0%	-28%
O=C(C1CCC(CNS(=O)(=O)c2cccc3cccnc23)CC1)N1CCc2ccccc21 (centres undefined)	?	2%	-8	-29%	-30%	18µM*
O=C(Nc1cccc(-c2cnc3ccccc3n2)c1)c1ccncc1	?	3%	69	13%	-1%	5.8µM*
Cc1cc(=O)n(Cc2cccc(Br)c2)c2c1c(C)nn2-c1ccccc1	-22%	5%	/	3%	8%	-9%
CCCc1ccccc1OCCNC(C)=O	18µM*	-1%	0	-1%	-18%	18µM*
CSc1nsc(SC)c1NC(=O)OCCc1ccccn1	-9%	-2%	16	-1%	9%	2%
CC(=O)N[C@@H](CC(C)C)C(=O)N[C@@H](CCCNC(=N)N)C(=O)N[C@@H](Cc1cnc[nH]1)C(=O)N[C@@H](Cc1ccc(O)cc1)C(=O)N[C@@H](CC(C)C)C(=O)N[C@@H](CC(N)=O)C(=O)N[C@@H](CC(C)C)C(=O)N[C@@H](CC(C)C)C(=O)N[C@H](C(=O)N[C@@H](CCCNC(=N)N)C(=O)N[C@@H](CCC(N)=O)C(=O)N[C@@H](CCCNC(=N)N)C(=O)N[C@@H](Cc1ccc(O)cc1)C(N)=O)[C@@H](C)O	/	10%	/	/	/	/
O=C1CC(c2nc3ccccc3n2CCCOc2ccccc2)CN1c1ccc(F)cc1 (centres undefined)	16µM*	5%	/	-21%	-27%	8.2µM*
Cc1ccc(C(=O)c2coc3ccc(O)cc23)cc1	?	/	-6	-21%	?	?
Cc1ccc(Cc2c(-c3ccccc3)nc3c(C)cc(Br)cn23)cc1	?	/	28	/	/	10µM*
CCN(CC)CCC(=O)N1c2ccccc2Sc2ccc(C(F)(F)F)cc21	-129%	3%	/	/	/	-107%
O=C(CSc1ccc2ccccc2c1)N1CCN(c2ccc(O)cc2)CC1	13µM*	11%	25	-8%	-4%	12µM*
Cc1ccc(-n2nnnc2SCC(=O)NC2CCCc3ccccc32)cc1 (centres undefined)	?	-1%	1	-8%	-19%	18µM*
O=C(NCc1ccc2c(c1)OCO2)C1CCCN(S(=O)(=O)c2cccc3cccnc23)C1 (centres undefined)	?	-2%	-27	-57%	?	16µM*
C#CCOn1c(-n2nc(C)cc2C)nc2ccccc2c1=O	-7%	/	20	-52%	-11%	?
SMILES	TDP1 cell CPT	TDP1 block	IL-1B inflam inh	HepG2 viability	TGFb SMAD3 inh	TDP1 cell noCPT
N#Cc1c(N2CCCCC2)nc(N)c2c(N)nc3c(c12)CC(c1ccccc1)O3 (centres undefined)	?	0%	-9	0%	-1%	11µM*
CC(=O)C1CCC2C3CC(C)=C4CC(O)CCC4(C)C3CCC12C (centres undefined)	3%	/	-99*	-10%	-1%	21µM*
CCOc1ccc(CCNc2ncnc3onc(-c4ccc(Cl)cc4)c23)cc1OCC	?	1%	/	-7%	?	?
N#Cc1ccc(C(=O)Nc2nnc(-c3ccco3)o2)cc1	?	5%	28	-54%	?	6.5µM*
O=C(O)c1ccc(-c2nc(-c3ccccc3)c(-c3cccs3)[nH]2)cc1	15%	2%	32	-1%	5%	11%
O=C(NCCc1ccccc1)C(=O)Nc1nccs1	3%	6%	0	27%	21%	8%
Cc1nn(-c2ccc(F)cc2)c(-n2cccc2)c1C(=O)N1CCN(c2ccccc2F)CC1	/	0%	/	-1%	3%	/
CCN1/C(=C/C=C/c2oc3ccc4ccccc4c3[n+]2CC)Oc2ccc3ccccc3c21	0.65µM*	/	-6	-1%	32%	0.18µM*
CC1(c2ccccc2)NC(=O)N(CC(=O)Nc2ccccc2C(=O)NC2CC2)C1=O (centres undefined)	-18%	0%	20	0%	0%	-4%
COc1ccccc1C(=O)N[C@@H]1c2ccccc2C2(CCN(Cc3c(O)cccc3OC)CC2)[C@H]1O	-8%[9.04 µM]	/	/	/	/	18µM*
Cc1cccc(OCc2nc3ccccc3n2C)c1	?	/	-6	-4%	-3%	?
CN(Cc1ccco1)c1ncnc2ccc(-c3ccccc3C(F)(F)F)cc12	?	/	/	/	/	23µM*
Cc1cc(C)n(-c2nc3cc(Cl)ccc3nc2N2CCN(c3cccc(C)c3C)CC2)n1	-18%	-4%[12.3 µM]	/	7%	13%	-15%
COc1ccc2c(c1)c(/C=N/Nc1nc3ccccc3[nH]1)c(C)n2C	21µM*	13%	-98*	-11%	?	?
